In PubChem BioAssay (NCI):
Values joined by “and” are separate entries in the source; they are usually repeats but may differ in a detail not shown here. Equal values may be shown once. About 83,000 compounds went through this panel and 20% of them were active in at least one assay; those are over-represented in the sample as a whole.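 Cells were grown in 96-well plates and exposed to the test compound at a single concentration for 48 hours; results are reported as percent growth, with values below 10 considered active.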 Where a structure was tested more than once in an assay, its records may differ in their call. Active and inactive are the calls of the source.

How the values were obtained:
Test in all cases: NCI-60 one-dose screen, 48 h (100 = growth as untreated, 0 = no growth, -100 = all killed)
Settings in all cases: 10 µM unless noted
[1] = system: HCT-15 colon
[2] = system: HT29 colon
[3] = system: SNB-75 CNS
[4] = system: SNB-19 CNS
[5] = system: U251 CNS
[6] = system: PC-3 prostate
[7] = system: SK-MEL-5 melanoma
[8] = system: UACC-62 melanoma
[9] = system: LOX IMVI melanoma
[10] = system: SK-MEL-28 melanoma

SMILES: CC(C)(O)Cn1cc(-c2ccc3nc(OC4CC4)ccc3c2)c2c(N)ncnc21
- growth [1]: 95.3% (inactive) and 73.8% (inactive)
- growth [2]: 74% (inactive) and 44.6% (inactive)
- growth [3]: 40.2% (inactive) and 37.9% (inactive)
- growth [4]: 74.8% (inactive) and 64.3% (inactive)
- growth [5]: 82.1% (inactive) and 50.5% (inactive)
- growth [6]: 56.8% (inactive) and 48.2% (inactive)
- growth [7]: 84.3% (inactive) and 37.8% (inactive)
- growth [8]: 48.4% (inactive)
- growth [9]: 72.8% (inactive) and 30.4% (inactive)
- growth [10]: 101% (inactive) and 71.5% (inactive)

SMILES: O=C1C2=C(C(=O)c3ccccc31)C(O)(S(=O)(=O)O)C(O)(S(=O)(=O)O)C1N=CC=CC21 (stereo not given)
- growth [1]: 32.3% (inactive) and 38.7% (inactive)
- growth [2]: 46.6% (inactive) and 21.4% (inactive)
- growth [3]: 61.1% (inactive) and 35.1% (inactive)
- growth [4]: 43.8% (inactive) and 48.5% (inactive)
- growth [5]: 30.3% (inactive) and 18.7% (inactive)
- growth [6]: 31.8% (inactive) and 30.2% (inactive)
- growth [7]: 26.6% (inactive) and 29.7% (inactive)
- growth [8]: 51.3% (inactive) and 45.6% (inactive)
- growth [9]: 36.7% (inactive) and 24.7% (inactive)
- growth [10]: 89.2% (inactive) and 73% (inactive)

SMILES: COc1ccc(/C(C#N)=C/c2ccccn2)cc1
- growth [1]: 96.2% (inactive) and 109% (inactive)
- growth [2]: 106% (inactive) and 103% (inactive)
- growth [3]: 99.2% (inactive) and 105% (inactive)
- growth [4]: 97.9% (inactive) and 106% (inactive)
- growth [5]: 97.9% (inactive) and 101% (inactive)
- growth [6]: 104% (inactive) and 101% (inactive)
- growth [7]: 94.9% (inactive) and 99.9% (inactive)
- growth [8]: 93.8% (inactive) and 114% (inactive)
- growth [9]: 99.7% (inactive) and 115% (inactive)
- growth [10]: 107% (inactive) and 139% (inactive)

SMILES: Oc1c(CN2CCCCC2)ccc2cccnc12
- growth [1]: 33.6% (inactive) and 30.3% (inactive)
- growth [2]: 66.6% (inactive) and 28.6% (inactive)
- growth [3]: 82.5% (inactive) and 85.6% (inactive)
- growth [4]: 65.9% (inactive) and 74.1% (inactive)
- growth [5]: 41.8% (inactive) and 38.7% (inactive)
- growth [6]: 52.1% (inactive) and 39% (inactive)
- growth [7]: 45% (inactive) and -25.6% (active)
- growth [8]: 46% (inactive) and 45.6% (inactive)
- growth [9]: 27.3% (inactive) and 44.1% (inactive)
- growth [10]: 85.2% (inactive) and 85.7% (inactive)

SMILES: O=C(Nc1cccc(-n2ccc3c(NC(=O)c4ccccc4)nccc32)c1)c1ccc(Cl)c(C(F)(F)F)c1
- growth [1]: -15.1% (active) and 34.3% (inactive)
- growth [2]: 43% (inactive)
- growth [3]: 16% (inactive) and 84.4% (inactive)
- growth [4]: 13.8% (inactive) and 55.4% (inactive)
- growth [5]: 43.4% (inactive)
- growth [6]: -30.6% (active) and 51.1% (inactive)
- growth [7]: -92.4% (active) and 57.4% (inactive)
- growth [8]: 5.48% (active) and 54.1% (inactive)
- growth [9]: -80.3% (active) and 18.4% (inactive)
- growth [10]: -38.9% (active) and 79.8% (inactive)

SMILES: CCN1CCN(CCNc2nccc(-c3c(-c4cccc(O)c4)nc4sccn34)n2)S1(=O)=O
- growth [1]: 67.7% (inactive) and 59% (inactive)
- growth [2]: 45.3% (inactive) and 50.4% (inactive)
- growth [3]: 62.6% (inactive) and 50.2% (inactive)
- growth [4]: 104% (inactive) and 117% (inactive)
- growth [5]: 90.4% (inactive) and 93.2% (inactive)
- growth [6]: 63.9% (inactive) and 77.9% (inactive)
- growth [7]: 51% (inactive) and 32.4% (inactive)
- growth [8]: 0.351% (active) and 0.223% (active)
- growth [9]: 37.7% (inactive) and 30.9% (inactive)
- growth [10]: 23.7% (inactive) and 20.5% (inactive)

SMILES: COc1ccccc1C(C)=O
- growth [1]: 108% (inactive) and 95.7% (inactive)
- growth [2]: 114% (inactive) and 102% (inactive)
- growth [3]: 105% (inactive) and 85.1% (inactive)
- growth [4]: 116% (inactive) and 109% (inactive)
- growth [5]: 107% (inactive) and 106% (inactive)
- growth [6]: 89.7% (inactive) and 96.9% (inactive)
- growth [7]: 105% (inactive) and 110% (inactive)
- growth [8]: 109% (inactive) and 108% (inactive)
- growth [9]: 103% (inactive) and 60.6% (inactive)
- growth [10]: 121% (inactive) and 106% (inactive)

SMILES: CCOC(=O)C(CNc1ccccc1)C(=O)OCC
- growth [1]: 106% (inactive)
- growth [2]: 105% (inactive)
- growth [3]: 77.9% (inactive)
- growth [4]: 91.2% (inactive)
- growth [5]: 93.5% (inactive)
- growth [6]: 98.2% (inactive)
- growth [7]: 100% (inactive)
- growth [8]: 103% (inactive)
- growth [9]: 101% (inactive)
- growth [10]: 103% (inactive)

SMILES: Cc1n[nH]c(=O)n(/N=C\c2c[nH]c3ccccc23)c1=O
- growth [1]: 105% (inactive)
- growth [2]: 101% (inactive)
- growth [3]: 84% (inactive)
- growth [4]: 105% (inactive)
- growth [5]: 98.8% (inactive)
- growth [6]: 97.9% (inactive)
- growth [7]: 102% (inactive)
- growth [8]: 107% (inactive)
- growth [9]: 99.4% (inactive)
- growth [10]: 105% (inactive)

SMILES: CC1=C(/C=C/C(C)=C/C=C/C(C)=C/C=N/NC(=S)NC(=S)N/N=C/C=C(C)/C=C/C=C(C)/C=C/C2=C(C)CCCC2(C)C)C(C)(C)CCC1
- growth [1]: 26.5% (inactive) and -6.65% (active)
- growth [2]: -0.991% (active) and -29.3% (active)
- growth [3]: -4.78% (active) and -40% (active)
- growth [4]: 36.2% (inactive) and 16.3% (inactive)
- growth [5]: -61.8% (active) and -94.4% (active)
- growth [6]: -1.77% (active) and -12.4% (active)
- growth [7]: -63% (active) and -96.5% (active)
- growth [8]: -60% (active) and -75.5% (active)
- growth [9]: -100% (active) and -93.6% (active)
- growth [10]: -24.4% (active) and -57.5% (active)

SMILES: COc1cc(NS(C)(=O)=O)ccc1Nc1c2ccccc2nc2c(C)cccc12
- growth [1]: 7.59% (active) and 0.251% (active)
- growth [2]: -36.8% (active) and 0.935% (active)
- growth [3]: -7.95% (active) and -6.77% (active)
- growth [4]: 19.8% (inactive) and 25.2% (inactive)
- growth [5]: -3.95% (active) and -7.3% (active)
- growth [6]: 17.8% (inactive) and 28.4% (inactive)
- growth [7]: -29.9% (active) and 2.9% (active)
- growth [8]: 1.52% (active) and 23.3% (inactive)
- growth [9]: -49.9% (active) and -3.55% (active)
- growth [10]: 21.6% (inactive) and 21% (inactive)

SMILES: OCCN1CCN(CCO)CC1
- growth [1]: 102% (inactive) and 101% (inactive) and 107% (inactive)
- growth [2]: 108% (inactive) and 101% (inactive) and 110% (inactive)
- growth [3]: 111% (inactive) and 83.4% (inactive) and 96.1% (inactive)
- growth [4]: 99.2% (inactive) and 113% (inactive)
- growth [5]: 95.7% (inactive) and 98% (inactive) and 105% (inactive)
- growth [6]: 91.7% (inactive) and 99.9% (inactive) and 96.2% (inactive)
- growth [7]: 102% (inactive) and 92% (inactive) and 115% (inactive)
- growth [8]: 99.5% (inactive) and 92.6% (inactive) and 109% (inactive)
- growth [9]: 92.9% (inactive) and 93.2% (inactive) and 111% (inactive)
- growth [10]: 33.7% (inactive) and 104% (inactive) and 106% (inactive)

SMILES: COC(=O)/C=C/c1cc(O)c2c(c1)C(C(=O)OC)C(c1ccc(O)c(O)c1)O2 (stereo not given)
- growth [1]: 16.7% (inactive) and 16.2% (inactive)
- growth [2]: 22.8% (inactive) and 16.3% (inactive)
- growth [3]: 52.9% (inactive) and 37.5% (inactive)
- growth [4]: 35.7% (inactive) and 37.2% (inactive)
- growth [5]: 20.7% (inactive) and 14.9% (inactive)
- growth [6]: 20.3% (inactive) and 17% (inactive)
- growth [7]: 3.62% (active) and -13.7% (active)
- growth [8]: 25.9% (inactive) and 31.2% (inactive)
- growth [9]: 20.8% (inactive) and 16.3% (inactive)
- growth [10]: 55.3% (inactive) and 53% (inactive)

SMILES: O=C1NC(=O)C2(CCc3ccccc32)N1 (stereo not given)
- growth [1]: 104% (inactive) and 108% (inactive)
- growth [2]: 104% (inactive) and 109% (inactive)
- growth [3]: 96.2% (inactive) and 94.1% (inactive)
- growth [4]: 96.2% (inactive) and 103% (inactive)
- growth [5]: 109% (inactive) and 99% (inactive)
- growth [6]: 133% (inactive) and 88.2% (inactive)
- growth [7]: 99.4% (inactive) and 108% (inactive)
- growth [8]: 100% (inactive) and 96.7% (inactive)
- growth [9]: 103% (inactive) and 95.7% (inactive)
- growth [10]: 123% (inactive)

SMILES: CN1C(=O)C(N=Nc2ccc([N+](=O)[O-])cc2)SC1=S (stereo not given)
- growth [1]: 51.7% (inactive) and 50.8% (inactive)
- growth [2]: 64.4% (inactive) and 80.4% (inactive)
- growth [3]: 85.9% (inactive) and 91.5% (inactive)
- growth [4]: 69.4% (inactive) and 81.4% (inactive)
- growth [5]: 62.8% (inactive) and 69.4% (inactive)
- growth [6]: 55.5% (inactive) and 50.8% (inactive)
- growth [7]: 71.3% (inactive) and 73.7% (inactive)
- growth [8]: 29.8% (inactive) and 38.4% (inactive)
- growth [9]: 41.9% (inactive) and 51.5% (inactive)
- growth [10]: 86.6% (inactive) and 95.9% (inactive)

SMILES: CC(=O)Nc1ccc2cc3ccc(NC(C)=O)cc3nc2c1
- growth [1]: 103% (inactive) and 106% (inactive)
- growth [2]: 97.3% (inactive) and 90.1% (inactive)
- growth [3]: 71.1% (inactive) and 83.1% (inactive)
- growth [4]: 79.2% (inactive) and 73.4% (inactive)
- growth [5]: 74.3% (inactive) and 72.3% (inactive)
- growth [6]: 75.1% (inactive) and 42.4% (inactive)
- growth [7]: 92.2% (inactive) and 105% (inactive)
- growth [8]: 82.2% (inactive) and 85.7% (inactive)
- growth [9]: 89% (inactive) and 85.9% (inactive)
- growth [10]: 110% (inactive) and 139% (inactive)
